Data from PubChem BioAssay (NCATS).
Inconclusive results are not listed. Activity calls are given as the source filed them. Calls come from the whole dose curve; as a rule, active = well fitted curve in the direction sought with a large enough effect; inconclusive = small, poorly fitted or top-dose-only effect, or another doubt; inactive = no such curve, though single readings can be large; an effect the other way counts as inactive or inconclusive.

Columns and labels:
[1] = system: C33A; experiment: Primary qHTS to identify gynecologic anti-cancer compounds using libraries of approved drugs and bioactive compounds (AID 1345084); conditions: Gynecologic cancer cell panel viability, ATPlite luminescence, 48 h; series mostly up to 57.5 µM; note: nearly all actives have a fitted effect of over 55% in size
Summary of the method: (§1)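 Five-point cytotoxicity, 48 h drug exposure at 37 C, 5% CO2, on cells seeded 16 h beforehand. ATP content read by ATPlite luminescence.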

[2] = system: CAOV3; experiment: as above; conditions: Gynecologic cancer cell panel viability, ATPlite luminescence, 48 h; series mostly up to 57.5 µM
Summary of the method: as §1

[3] = system: CASKI; experiment: as above; conditions: Gynecologic cancer cell panel viability, ATPlite luminescence, 48 h; series mostly up to 57.5 µM
Summary of the method: as §1

[4] = system: Es-2; experiment: as above; conditions: Gynecologic cancer cell panel viability, ATPlite luminescence, 48 h; series mostly up to 57.5 µM
Summary of the method: as §1

[5] = system: HeLa; experiment: as above; conditions: Gynecologic cancer cell panel viability, ATPlite luminescence, 48 h; series mostly up to 57.5 µM
Summary of the method: as §1

[6] = system: Hek293T; experiment: as above; conditions: Gynecologic cancer cell panel viability, ATPlite luminescence, 48 h, control line for the selectivity index; series mostly up to 57.5 µM
Summary of the method: as §1

[7] = system: JEG-3; experiment: as above; conditions: Gynecologic cancer cell panel viability, ATPlite luminescence, 48 h; series mostly up to 57.5 µM
Summary of the method: as §1

[8] = system: OV90; experiment: as above; conditions: Gynecologic cancer cell panel viability, ATPlite luminescence, 48 h; series mostly up to 57.5 µM
Summary of the method: as §1

[9] = system: PA-1; experiment: as above; conditions: Gynecologic cancer cell panel viability, ATPlite luminescence, 48 h; series mostly up to 57.5 µM
Summary of the method: as §1

[10] = system: SKOV3; experiment: as above; conditions: Gynecologic cancer cell panel viability, ATPlite luminescence, 48 h; series mostly up to 57.5 µM
Summary of the method: as §1

[11] = system: Tov-21-G; experiment: as above; conditions: Gynecologic cancer cell panel viability, ATPlite luminescence, 48 h; series mostly up to 57.5 µM
Summary of the method: as §1

[12] = system: Tov112D; experiment: as above; conditions: Gynecologic cancer cell panel viability, ATPlite luminescence, 48 h; series mostly up to 57.5 µM
Summary of the method: as §1

[13] = Drug repurposing screens with cells derived from glioblastoma tumor samples (AID 1345199); conditions: GBM patient neurospheres viability, ATP luminescence, 48 h; note: nearly all actives have a fitted effect of over 40% in size; note: potency is the fitted concentration of half-maximal effect
Summary of the method: (§2)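 Four patient lines of CD133+ GBM neurospheres were screened at several concentrations; hits were retested in those lines plus three slower-growing GBM lines, using 48-hour treatment and ATP-based viability.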

[14] = system: astro; experiment: as above; conditions: viability, ATP luminescence, 48 h; series mostly up to 45.9 µM
Summary of the method: as §2

[15] = at 20 µM (top of the series), tumour line C
[16] = at 21.2 µM (top of the series), tumour line B
[17] = at 21.2 µM (top of the series), tumour line D
[18] = at 21.3 µM (top of the series), tumour line A
[19] = at 45.9 µM (top of the series), tumour line B
[20] = at 45.9 µM (top of the series), tumour line D
[21] = at 46 µM (top of the series), tumour line A
[22] = at 46.1 µM (top of the series), tumour line C
% is set by controls: 0 for no effect and ±100 for the full control effect.

CCOC(=O)c1ccc(OC(=O)CCCCCN=C(N)N)cc1
inactive: Potency [1] | Potency [2] | Potency [3] | Potency [4] | Potency [5] | Potency [6] | Potency [7] | Potency [8] | Potency [9] | Potency [10] | Potency [11] | Potency [12] | activity, negative = cell killing [13, 15] -4.52% | activity, negative = cell killing [13, 16] -7.17% | activity, negative = cell killing [13, 17] -2.23% | activity, negative = cell killing [13, 18] -25.1% | Potency [14]

O=S(=O)(O)CCS
inactive: Potency [1] | Potency [2] | Potency [3] | Potency [4] | Potency [5] | Potency [6] | Potency [7] | Potency [8] | Potency [9] | Potency [10] | Potency [11] | Potency [12] | activity, negative = cell killing [13, 19] -4.82% | activity, negative = cell killing [13, 20] -6.41% | activity, negative = cell killing [13, 21] -21.8% | activity, negative = cell killing [13, 22] -18%

CC(C)(Sc1cc(C(C)(C)C)c(O)c(C(C)(C)C)c1)Sc1cc(C(C)(C)C)c(O)c(C(C)(C)C)c1
active: Potency ([13]; tumour line A) 4.47 µM
inactive: Potency [1] | Potency [2] | Potency [3] | Potency [4] | Potency [5] | Potency [6] | Potency [7] | Potency [8] | Potency [9] | Potency [10] | Potency [11] | Potency [12] | activity, negative = cell killing [13, 15] -9.49% | activity, negative = cell killing [13, 16] -22%

CC(C)C1CCC(C(=O)N[C@H](Cc2ccccc2)C(=O)O)CC1 (some centres not stated)
inactive: Potency [1] | Potency [2] | Potency [3] | Potency [4] | Potency [5] | Potency [6] | Potency [7] | Potency [8] | Potency [9] | Potency [10] | Potency [11] | Potency [12] | activity, negative = cell killing [13, 19] -7.58% | activity, negative = cell killing [13, 20] 5.65% | activity, negative = cell killing [13, 21] -15.4% | activity, negative = cell killing [13, 22] -13.4% | Potency [14]

CC1=CC(=O)c2ccccc2C1=O
active: Potency ([13]; tumour line A) 35.5 µM | Potency ([13]; tumour line D) 22.4 µM
inactive: Potency [1] | Potency [2] | Potency [3] | Potency [4] | Potency [5] | Potency [6] | Potency [7] | Potency [8] | Potency [9] | Potency [10] | Potency [11] | Potency [12] | activity, negative = cell killing [13, 22] -17.3%

COc1ccccc1OCC(O)COC(N)=O (configuration not stated)
inactive: Potency [1] | Potency [2] | Potency [3] | Potency [4] | Potency [5] | Potency [6] | Potency [7] | Potency [8] | Potency [9] | Potency [10] | Potency [11] | Potency [12] | activity, negative = cell killing [13, 15] -0.35% | activity, negative = cell killing [13, 16] -3.25% | activity, negative = cell killing [13, 17] -10.3% | activity, negative = cell killing [13, 18] -18%

Cc1onc(-c2ccccc2Cl)c1C(=O)N[C@@H]1C(=O)N2[C@@H]1SC(C)(C)[C@@H]2C(=O)O
inactive: Potency [1] | Potency [2] | Potency [3] | Potency [4] | Potency [5] | Potency [6] | Potency [7] | Potency [8] | Potency [9] | Potency [10] | Potency [11] | Potency [12] | activity, negative = cell killing [13, 15] 1.94% | activity, negative = cell killing [13, 16] -1.92% | activity, negative = cell killing [13, 17] -24.2%

CC[C@H](NC(C)C)[C@H](O)c1ccc(O)c2[nH]c(=O)ccc12
inactive: Potency [1] | Potency [2] | Potency [3] | Potency [4] | Potency [5] | Potency [6] | Potency [7] | Potency [8] | Potency [9] | Potency [10] | Potency [11] | Potency [12] | activity, negative = cell killing [13, 19] -9.21% | activity, negative = cell killing [13, 20] -7.02% | activity, negative = cell killing [13, 21] -27% | activity, negative = cell killing [13, 22] 18.7% | Potency [14]

O=C(NCC1CN(c2ccc(N3CCOCC3=O)cc2)C(=O)O1)c1ccc(Cl)s1 (configuration not stated)
inactive: Potency [1] | Potency [2] | Potency [3] | Potency [4] | Potency [5] | Potency [6] | Potency [7] | Potency [8] | Potency [9] | Potency [10] | Potency [11] | Potency [12]

Cc1nnc(C(=O)NC(C)(C)c2nc(C(=O)NCc3ccc(F)cc3)c(O)c(=O)n2C)o1
inactive: Potency [1] | Potency [2] | Potency [3] | Potency [4] | Potency [5] | Potency [6] | Potency [7] | Potency [8] | Potency [9] | Potency [10] | Potency [11] | Potency [12] | activity, negative = cell killing [13, 19] 5.76% | activity, negative = cell killing [13, 20] -4.7% | activity, negative = cell killing [13, 21] -16.1% | activity, negative = cell killing [13, 22] 13.1% | Potency [14]

O=S(=O)(c1cccc2cnccc12)N1CCCNCC1
inactive: Potency [1] | Potency [2] | Potency [3] | Potency [4] | Potency [5] | Potency [6] | Potency [7] | Potency [8] | Potency [9] | Potency [10] | Potency [11] | Potency [12] | activity, negative = cell killing [13, 19] -0.368% | activity, negative = cell killing [13, 20] -10.7% | activity, negative = cell killing [13, 21] -20.9% | activity, negative = cell killing [13, 22] -21.1% | Potency [14]

COc1ccc2c(c1)c(CC(=O)OCC(=O)O)c(C)n2C(=O)c1ccc(Cl)cc1
inactive: Potency [1] | Potency [2] | Potency [3] | Potency [4] | Potency [5] | Potency [6] | Potency [7] | Potency [8] | Potency [9] | Potency [10] | Potency [11] | Potency [12] | activity, negative = cell killing [13, 19] -1.02% | activity, negative = cell killing [13, 20] -7.57% | activity, negative = cell killing [13, 22] 8.41%

Cn1c(=O)c2c(ncn2CC(O)CO)n(C)c1=O (configuration not stated)
inactive: Potency [1] | Potency [2] | Potency [3] | Potency [4] | Potency [5] | Potency [6] | Potency [7] | Potency [8] | Potency [9] | Potency [10] | Potency [11] | Potency [12] | activity, negative = cell killing [13, 15] 1.09% | activity, negative = cell killing [13, 16] 1.11% | activity, negative = cell killing [13, 17] 1.54% | activity, negative = cell killing [13, 18] 3.02%

COc1nc(N)nc2c1ncn2[C@@H]1O[C@H](CO)[C@@H](O)[C@@H]1O
inactive: Potency [1] | Potency [2] | Potency [3] | Potency [4] | Potency [5] | Potency [6] | Potency [7] | Potency [8] | Potency [9] | Potency [10] | Potency [11] | Potency [12] | activity, negative = cell killing [13, 19] -17.9% | activity, negative = cell killing [13, 20] 6.59% | activity, negative = cell killing [13, 21] -10% | activity, negative = cell killing [13, 22] -10.9% | Potency [14]
